Source: PubChem BioAssay (EPA / NIEHS)
Activity calls are given as the source filed them. The calls were made as follows: active = hit-call score of the fitted dose curve at least 0.9, where 1 is the maximum; inactive = score below 0.9.

Columns and labels:
[1] = read-out: Matrix Metallopeptidase 1 (MMP1), MMP1 (gene 4312); assay: BSK_BE3C_MMP1: BioMAP Diversity Plus: BE3C Assay for Matrix Metallopeptidase 1 (MMP1) Biomarker Activity (AID 2283024); conditions: primary human bronchial epithelial cells; actives raise or lower the signal
Summary of the method: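 MMP1 signal, measured by ELISA after a 24 h chemical exposure of human primary bronchial epithelial cells, is analysed with bidirectional fitting using DMSO as negative control.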

[2] = BSK_3C_Vis: BioMAP Diversity Plus: 3C Assay for Morphology Visualization (AID 2283025); conditions: primary human endothelial cells (HUVEC);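 also: fitted both ways so gain or loss versus DMSO counts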
Summary of the method: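 Morphology read by light microscopy serves as a background control for the multiplexed 3C assay in human umbilical vein endothelial cells, taken 24 h after dosing, with DMSO as the negative control and bidirectional curve fitting.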

[3] = read-out: Pselectin, SELP (gene 6403); assay: BSK_4H_Pselectin: BioMAP Diversity Plus: 4H Assay for Pselectin Biomarker Activity (AID 2283026); conditions: primary human endothelial cells (HUVEC); actives raise or lower the signal
Summary of the method: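 Endothelial primary cells (human umbilical vein) are dosed, incubated 24 h, and assayed for surface P-selectin by ELISA; responses in either direction are fitted relative to the DMSO negative control.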

[4] = BSK_4H_SRB: Viability Assessment in the BioMAP Diversity Plus: 4H Assay (AID 2283027); conditions: primary human endothelial cells (HUVEC);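 also: cells exposed to compound for 24 h before staining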;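 as to AC50: curves fitted both ways versus DMSO so AC50 may be loss or gain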
Summary of the method: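 Cytotoxicity readout: sulforhodamine B (0.1%) staining of total protein after 10% TCA fixation, measured at 560 nm in human umbilical vein endothelium at 24 h. DMSO set the baseline; fitting was bidirectional.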

[5] = BSK_BE3C_SRB: Viability Assessment in the BioMAP Diversity Plus: BE3C Assay (AID 2283028); conditions: primary human bronchial epithelial cells;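 as to AC50: fitted both ways so AC50 may mark signal gain or loss versus DMSO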
Summary of the method: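 Human bronchial epithelial primary cells in confluent culture, 24 h after chemical dosing; total protein by 0.1% SRB staining after 10% TCA fixation, read at 560 nm. Bidirectional fitting versus DMSO baseline.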

[6] = read-out: Thrombomodulin, THBD (gene 7056); assay: BSK_3C_Thrombomodulin: BioMAP Diversity Plus: 3C Assay for Thrombomodulin Biomarker Activity (AID 2283029); conditions: primary human endothelial cells (HUVEC); actives raise or lower the signal
Summary of the method: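 Endothelial cells from umbilical vein are dosed with test chemical and incubated 24 h. Thrombomodulin is then quantified by ELISA, with DMSO serving as negative control and activity baseline.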

[7] = read-out: Urokinase-type plasminogen activator receptor (uPAR), PLAUR (gene 5329); assay: BSK_4H_uPAR: BioMAP Diversity Plus: 4H Assay for Urokinase-type plasminogen activator receptor (uPAR) Biomarker Activity (AID 2283030); conditions: primary human endothelial cells (HUVEC); actives raise or lower the signal
Summary of the method: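 Human umbilical vein endothelial cells in the 4H system, 24 h after chemical dosing. Cell-surface uPAR measured by ELISA, fitted in both directions versus DMSO; cytotoxicity checked by SRB total protein in parallel cultures.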

[8] = read-out: Vascular endothelial growth factor receptor 2 (Homo sapiens) (UniProt P35968); assay: BSK_4H_VEGFRII: BioMAP Diversity Plus: 4H Assay for Vascular endothelial growth factor receptor 2 (VEGFR2) Biomarker Activity (AID 2283031); conditions: primary human endothelial cells (HUVEC); actives raise or lower the signal;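 as to AC50: cell-surface VEGFR2 protein level quantified by ELISA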
Summary of the method: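 Primary human umbilical vein endothelial cells (4H system), 24 h exposure; cell-surface VEGFR2 measured by ELISA. Bidirectional fitting versus DMSO; cytotoxicity checked in parallel by SRB total-protein staining.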

[9] = read-out: Human Leukocyte Antigen - DR isotype (HLADR), HLA-DRA (gene 3122); assay: BSK_BE3C_HLADR: BioMAP Diversity Plus: BE3C Assay for Human Leukocyte Antigen - DR isotype (HLADR) Biomarker Activity (AID 2283032); conditions: primary human bronchial epithelial cells; actives raise or lower the signal
Summary of the method: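 Chemicals are dosed onto BE3C bronchial epithelial cultures of human origin and left 24 h. HLA-DR is then measured by ELISA, and the endpoint is fitted in both directions using DMSO as the activity baseline.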

[10] = read-out: Vascular cell adhesion molecule 1 (VCAM1), VCAM1 (gene 7412); assay: BSK_4H_VCAM1: BioMAP Diversity Plus: 4H Assay for Vascular cell adhesion molecule 1 (VCAM1) Biomarker Activity (AID 2283033); conditions: primary human endothelial cells (HUVEC); actives raise or lower the signal
Summary of the method: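 Chemicals are added to primary human umbilical vein endothelial cells. After 24 h, VCAM-1 levels are measured by ELISA. Values come from bidirectional fitting referenced to DMSO.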

[11] = read-out: Interferon-gamma inducible Protein 10 (IP10), CXCL10 (gene 3627); assay: BSK_BE3C_IP10: BioMAP Diversity Plus: BE3C Assay for Interferon-gamma inducible Protein 10 (IP10) Biomarker Activity (AID 2283034); conditions: primary human bronchial epithelial cells; actives raise or lower the signal
Summary of the method: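 IP-10 quantified by ELISA serves as the endpoint. Cells: primary human bronchial epithelium, read 24 h after compound addition. Activity is derived by bidirectional fitting with DMSO as negative control.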

[12] = read-out: Monokine induced gamma interferon (MIG), CXCL9 (gene 4283); assay: BSK_BE3C_MIG: BioMAP Diversity Plus: BE3C Assay for Monokine induced gamma interferon (MIG) Biomarker Activity (AID 2283035); conditions: primary human bronchial epithelial cells; actives raise or lower the signal
Summary of the method: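 hu bronchial epithelial 1° cells, 24 h cpd; MIG by ELISA; bidirectional fit, DMSO = baseline.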

[13] = read-out: Transforming growth factor beta 1 (TGFb1), TGFB1 (gene 7040); assay: BSK_BE3C_TGFb1: BioMAP Diversity Plus: BE3C Assay for Transforming growth factor beta 1 (TGFb1) Biomarker Activity (AID 2283036); conditions: primary human bronchial epithelial cells; actives raise or lower the signal
Summary of the method: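 Bronchial epithelial primary cells are treated with test chemical, then TGF-b1 is quantified by ELISA after 24 hours. Values derive from bidirectional fitting against DMSO, with cytotoxicity checked by SRB staining in parallel cultures.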

[14] = read-out: Plasminogen activator inhibitor-1 (PAI1), SERPINE1 (gene 5054); assay: BSK_BE3C_PAI1: BioMAP Diversity Plus: BE3C Assay for Plasminogen activator inhibitor-1 (PAI1) Biomarker Activity (AID 2283037); conditions: primary human bronchial epithelial cells; actives raise or lower the signal
Summary of the method: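 Values derive from bidirectional fitting against DMSO baseline of PAI-1 levels, measured by ELISA in human bronchial epithelial cells 24 h after compound addition.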

[15] = read-out: urokinase plasminogen activator (uPA), PLAU (gene 5328); assay: BSK_BE3C_uPA: BioMAP Diversity Plus: BE3C Assay for urokinase plasminogen activator (uPA) Biomarker Activity (AID 2283038); conditions: primary human bronchial epithelial cells; actives raise or lower the signal
Summary of the method: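 Primary human bronchial epithelial cells, uPA measured by ELISA 24 h after dosing. Bidirectional change relative to DMSO; cytotoxicity checked in parallel cultures by sulforhodamine B total-protein staining.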

[16] = read-out: Urokinase-type plasminogen activator receptor (uPAR), PLAUR (gene 5329); assay: BSK_BE3C_uPAR: BioMAP Diversity Plus: BE3C Assay for Urokinase-type plasminogen activator receptor (uPAR) Biomarker Activity (AID 2283039); conditions: primary human bronchial epithelial cells; actives raise or lower the signal
Summary of the method: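 Steps: dose human primary bronchial epithelial cells, incubate 24 h, measure uPAR by ELISA, then fit gain- or loss-of-signal response bidirectionally relative to DMSO.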

[17] = read-out: Interleukin-6 (IL6), IL6 (gene 3569); assay: BSK_CASM3C_IL6: BioMAP Diversity Plus: CASM3C Assay for Interleukin-6 (IL6) Biomarker Activity for (AID 2283040); conditions: primary human coronary artery smooth muscle cells; actives raise or lower the signal
[18] = read-out: Tissue plasminogen activator (tPA), PLAT (gene 5327); assay: BSK_BE3C_tPA: BioMAP Diversity Plus: BE3C Assay for Tissue plasminogen activator (tPA) Biomarker Activity (AID 2283041); conditions: primary human bronchial epithelial cells; actives raise or lower the signal
Summary of the method: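 Gain- or loss-of-signal in tPA, measured by ELISA, derived by bidirectional fitting against DMSO. Cells: human primary bronchial epithelial; read at 24 h after chemical dosing.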

[19] = read-out: Interleukin-8 (IL8), CXCL8 (gene 3576); assay: BSK_CASM3C_IL8: BioMAP Diversity Plus: CASM3C Assay for Interleukin-8 (IL8) Biomarker Activity (AID 2283042); conditions: primary human coronary artery smooth muscle cells; actives raise or lower the signal;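 also: IL-8 protein level quantified by ELISA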

Measured: AC50

CCOC(=O)COc1ccc2c(c1)CC(NCC(O)c1cccc(Cl)c1)CC2 (centres undefined)
inactive: [1] | [5] | [6] | [12] | [14] | [16] | [17] | [18] | [19]
active: [2] 34.2 µM | [3] 29.8 µM | [4] 28.1 µM | [7] 28.7 µM | [8] 34.5 µM | [9] 30.3 µM | [10] 30 µM | [11] 30.3 µM | [13] 29 µM | [15] 31.2 µM

CCc1cc(SCc2sc(-c3ccc(C(F)(F)F)cc3)nc2CN2CCN(c3ccc(OC)cc3)CC2)ccc1OCC(=O)O
active: [1] 9.73 µM | [2] 14.5 µM | [3] 11.3 µM | [4] 11.8 µM | [5] 5.19 µM | [6] 37 µM | [7] 16 µM | [8] 4.8 µM | [9] 5.41 µM | [10] 10 µM | [11] 3.2 µM | [12] 5.52 µM | [13] 5.17 µM | [14] 3.07 µM | [15] 5.31 µM | [16] 5.38 µM | [17] 20 µM | [18] 5.23 µM | [19] 34.1 µM

O=C1CCC(N2C(=O)c3ccccc3C2=O)C(=O)N1 (centres undefined)
inactive: all assays above

O=c1n(CC2CO2)c(=O)n(CC2CO2)c(=O)n1CC1CO1 (centres undefined)
active: [2] 39 µM | [3] 11.8 µM | [4] 15.1 µM | [9] 34.7 µM | [10] 23.4 µM
inactive: all other assays above

CC[C@H](C)C(=O)O[C@H]1C[C@@H](C)C=C2C=C[C@H](C)[C@H](CC[C@@H]3C[C@@H](O)CC(=O)O3)[C@H]21
active: [1] 33.8 µM | [2] 28.3 µM | [3] 32.9 µM | [4] 19.9 µM | [7] 19.9 µM | [8] 27.3 µM | [9] 35.9 µM | [11] 36.3 µM | [12] 36.1 µM | [13] 34 µM | [14] 28.8 µM | [15] 32.1 µM | [16] 30.9 µM | [18] 25.6 µM
inactive: [6] | [17] | [19]

CCCN(C1CCN(C(=O)C2CCNCC2)CC1)[C@@H]1CCc2ccc(OC)cc2C1
inactive: all assays above

CC(C)=CCCC(C)=CC=O
inactive: all assays above

Cc1ccc(O)cc1
inactive: all assays above

CC(C)c1cccc(C(C)C)c1N1C(=O)c2ccc(O)cc2C1=O
active: [2] 5.57 µM | [3] 8.54 µM | [4] 12.8 µM | [7] 14.6 µM | [8] 20 µM | [9] 14 µM | [10] 29.4 µM | [11] 19.5 µM | [12] 26.3 µM | [14] 9.07 µM | [18] 27.2 µM
inactive: [1] | [5] | [6] | [15] | [17] | [19]

Cc1ccc(S(=O)(=O)O)cc1C
inactive: all assays above

COc1ccc2sc(C(=O)Nc3nnn[nH]3)c(OC(C)C)c2c1
inactive: [5] | [6] | [10] | [12] | [16]
active: [1] 14.2 µM | [2] 21.9 µM | [3] 4.45 µM | [4] 20 µM | [7] 12.7 µM | [8] 17.6 µM | [9] 19.9 µM | [11] 19.9 µM | [13] 9.17 µM | [14] 12.9 µM | [15] 8.38 µM | [18] 13.9 µM | [19] 29.4 µM
